# Laboratory results published in PubChem BioAssay (NCATS).
# Unmarked numbers belong to inactive results. Records with an inconclusive call do not appear. A call without a number means that no potency is given here. The source made the active and inactive calls. Calls come from the whole dose curve; as a rule, active = well fitted curve in the direction sought with a large enough effect; inconclusive = small, poorly fitted or top-dose-only effect, or another doubt; inactive = no such curve, though single readings can be large; an effect the other way counts as inactive or inconclusive.
# How the values were obtained:
# [1] = molecular target: Glutathione peroxidase 1 (Homo sapiens) (UniProt P07203); test: Primary qHTS Assay for Inhibitors of Recombinant Selenoprotein Glutathione Peroxidase 1 (GPX1) (AID 1845191); note: nearly all actives have a fitted effect of over 65% in size
# Outline: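 GR-coupled readout: NADPH consumption tracked by fluorescence, ex 340/em 450 nm, at t=0 and after 15 min at RT. Final mix 10 nM GPX1, 1 mM GSH, 0.5 mM CHP, 0.5 mM NADPH, 100 nM GR, 0.01% BSA, following 30 min enzyme–compound preincubation.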
# [2] = molecular target: Phospholipid hydroperoxide glutathione peroxidase GPX4 (Homo sapiens) (UniProt P36969); test: Primary qHTS Assay for Inhibitors of Recombinant Selenoprotein Glutathione Peroxidase 4 (GPX4) (AID 1845192); note: nearly all actives have a fitted effect of over 65% in size; for activity change, negative = inhibition: series mostly up to about 50 µM
# Outline: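 Steps: GPX4 plus compound, 30 min RT; add GR/GSH/NADPH master mix; start with cumene hydroperoxide; read 340/450 nm fluorescence at 0 and 15 min. Finals were 200 nM GPX4, 1 mM GSH, 0.5 mM CHP, 0.5 mM NADPH, 100 nM GR.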
# [3] = molecular target: Luciferin 4-monooxygenase (Photinus pyralis) (UniProt P08659); test: Primary firefly luciferase (FLuc) qHTS assay for identification of artifact compounds. (AID 1845220); note: nearly all actives have a fitted effect of over 60% in size; for activity change, negative = inhibition: series mostly up to about 54 µM
# Outline: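 Enzymatic FLuc inhibition assay: compounds pre-exposed to luciferin/ATP (10 uM each) for 15 min, then purified P. pyralis enzyme at 10 nM added. Read-out: luminescence at 5 min.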
# [4] = Primary fluorescence-based thiol-reactive (MSTI) qHTS assay for identification of artifact compounds. (AID 1845221); note: nearly all actives have a fitted effect of over 65% in size; note: potency is the fitted concentration of half-maximal effect;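 for activity change, negative = thiol reactive: series mostly up to about 54 µM; thiol-reactive compounds lower the probe fluorescence signal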
# Outline: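 MSTI probe at 4 uM final in 2% DMSO/PBS pH 7.4; compounds, 1 h at room temperature in dark. Fluorescence Ex/Em 525/598 nm, normalised to Acetyl-MSTI and MSTI, fitted to 4-parameter Hill.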
# [5] = test system: Nanoluciferase (engineered Oplophorus gracilirostris luciferase); test: Primary Nanoluciferase (NLuc) qHTS assay for identification of artifact compounds. (AID 1845222);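 note: NLuc secreted into diluted conditioned medium of S16 cells; series mostly up to about 54 µM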
# Outline: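 S16 cell supernatant NLuc, 1:55; cpds qHTS; 15 min RT dark; Nano-Glo substrate 1:100, 5 min; luminescence; Hill fit of % inhibition.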
# [6] = Primary redox qHTS assay for identification of artifact compounds. (AID 1845223)
# Outline: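 Redox-cycling detection via DTT (250 uM final) oxidation coupled to Amplex Red (25 uM)/HRP (250 mU/mL) in HBSS. 15 min preincubation plus 30 min after DTT, room temperature. Ex/Em 525/598 nm; 4-parameter Hill fit against DMSO and 10 uM DA3003.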
# Phospholipid hydroperoxide glutathione peroxidase GPX4 (Homo sapiens), sequence (P36969 whole entry, looked up): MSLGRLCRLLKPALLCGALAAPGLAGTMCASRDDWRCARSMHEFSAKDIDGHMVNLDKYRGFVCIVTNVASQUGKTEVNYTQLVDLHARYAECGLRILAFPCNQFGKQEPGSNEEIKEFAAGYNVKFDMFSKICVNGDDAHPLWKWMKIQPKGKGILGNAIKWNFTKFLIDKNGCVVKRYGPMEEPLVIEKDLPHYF
# Glutathione peroxidase 1 (Homo sapiens), sequence (P07203 whole entry, looked up): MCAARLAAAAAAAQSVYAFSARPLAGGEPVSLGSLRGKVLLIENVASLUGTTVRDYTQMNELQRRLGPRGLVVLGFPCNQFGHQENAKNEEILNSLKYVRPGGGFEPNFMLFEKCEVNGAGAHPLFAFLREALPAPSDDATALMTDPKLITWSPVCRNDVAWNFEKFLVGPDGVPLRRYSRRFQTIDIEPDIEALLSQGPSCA
SMILES,Potency [1],Potency [2],Potency [3],Potency [4],Potency [5],Potency [6],"activity change, negative = inhibition [3]","activity, negative = inhibition [5]",redox activity (% of DA3003) [6],"activity change, negative = thiol reactive [4]",outcome [3]
CC1C2=CC(=O)OC2(O)CC2C1C(OC(=O)c1ccccc1)C(OC(=O)c1ccccc1)C1(O)C2(C)CCC(O)C1(C)C(=O)O (stereo not given),inactive,inactive,inactive,inactive,inactive,inactive,,,,,
CC1(C)[C@@H]2CC=C(CO[C@@H]3O[C@H](CO[C@@H]4OC[C@H](O)[C@H](O)[C@H]4O)[C@@H](O)[C@H](O)[C@H]3O)[C@H]1C2,inactive,inactive,inactive,inactive,inactive,inactive,,,,,
C=C1C(OC(C)=O)CCC2(C)CCC(C(C)(C)O)CC12 (stereo not given),inactive,inactive,inactive,inactive,inactive,inactive,,,,,
CC[C@@H](Nc1c(Nc2cccc(C(=O)N(C)C)c2O)c(=O)c1=O)c1ccc(C)o1,inactive,inactive,inactive,2.38 µM (active),inactive,inactive,,,,,
CC(C)C(O)(CO)CCO[C@@H]1O[C@H](CO[C@H]2OC[C@](O)(CO)[C@H]2O)[C@@H](O)[C@H](O)[C@H]1O (stereo not given in full),inactive,inactive,inactive,inactive,inactive,inactive,,,,,
CN1CCN(c2nc(-c3ccc(C(=O)NC4(C(=O)NCC#N)CCCCC4)cc3)cs2)CC1,inactive,inactive,inactive,inactive,inactive,inactive,,,,,
COc1cc2c(c(OC)c1O)C(c1ccc(O)cc1)C1C(=O)OC3C(COC(=O)C1=C2)OC(CO)(OC1OC(COC(=O)/C=C/c2ccc(OC4OC(C)C(O)C(O)C4O)cc2)C(O)C(O)C1O)C3O (stereo not given),inactive,inactive,,4.5 µM (active),,,-10.6% [at 11.6 µM],-14.9% [at 11.6 µM],0.553% [at 11.5 µM],,
Cc1ccc(Cl)cc1N(CC(=O)Nc1c(F)cccc1F)S(C)(=O)=O,inactive,inactive,inactive,inactive,inactive,inactive,,,,,
COC(=O)[C@]1(C)CCC[C@@]2(C)[C@@H]3CC[C@@H]4C[C@@]3(CC[C@@H]21)C[C@H]4C(=O)O,inactive,inactive,inactive,inactive,inactive,inactive,,,,,
CC1=C2C(=O)C=C(CO)C2C2OC(=O)C(CS(=O)(=O)O)C2C(OC(=O)Cc2ccc(O)cc2)C1 (stereo not given),inactive,inactive,inactive,3.67 µM (active),inactive,inactive,,,,,
COc1cc(C2CC(=O)Nc3c2cc(Br)c2ccccc32)cc(OC)c1OC (stereo not given),inactive,inactive,inactive,inactive,inactive,inactive,,,,,
CCC(=O)OCC(=O)[C@@]1(OC(=O)CC)[C@@H](C)C[C@H]2[C@@H]3CCC4=CC(=O)C=C[C@]4(C)[C@@]3(F)[C@@H](O)C[C@@]21C,inactive,inactive,inactive,inactive,inactive,inactive,,,,,
C[C@@H]1O[C@@H](O[C@H]2[C@H](OC(=O)[C@]34CCC(C)(C)C[C@H]3C3=CCC5[C@@]6(C)CC[C@H](O[C@@H]7O[C@H](CO[C@@H]8OC[C@H](O)[C@H](O)[C@H]8O)[C@@H](O)[C@H](O)[C@H]7O)C(C)(C)C6CC[C@@]5(C)[C@]3(C)C[C@H]4O)OC[C@@H](O)[C@@H]2O)[C@H](O)[C@H](O[C@@H]2OC[C@](O)(CO)[C@H]2O)[C@H]1O[C@@H]1OC[C@H](O)[C@H](O[C@@H]2OC[C@@H](O)[C@H](O)[C@H]2O)[C@H]1O (stereo not given in full),inactive,inactive,,,,,-1.94% [at 11.6 µM],0.577% [at 11.6 µM],19.6% [at 11.5 µM],415% [at 11.5 µM],
CC(C)(O)C1CCC2(C)CCCC(C)(O)C2C1 (stereo not given),inactive,inactive,inactive,inactive,inactive,inactive,,,,,
Fc1ccc(-c2c3cccc(C(F)(F)F)c3nn2Cc2ccc(F)cc2Cl)cc1,inactive,inactive,inactive,inactive,inactive,inactive,,,,,
NC(=O)C(O[C@@H]1O[C@H](CO[C@@H]2O[C@H](CO)[C@@H](O)[C@H](O)[C@H]2O)[C@@H](O)[C@H](O)[C@H]1O)c1ccccc1 (stereo not given in full),inactive,inactive,inactive,inactive,inactive,inactive,,,,,
C=C1CCC2C(C)(C(=O)O)CCCC2(C)C1CC/C(C)=C\CO (stereo not given),inactive,inactive,inactive,inactive,inactive,inactive,,,,,
CC1(C)OC(=O)C=C[C@@]2(C)C1CC(=O)[C@]1(C)C2CC[C@@]2(C)[C@H](c3ccoc3)OC(=O)[C@H]3O[C@]321 (stereo not given in full),inactive,inactive,inactive,inactive,inactive,inactive,,,,,
COC(=O)C1C(c2ccc(O)cc2)C(C(=O)O)C1c1ccc(O)cc1 (stereo not given),inactive,inactive,inactive,inactive,inactive,inactive,,,,,
Cc1cn(-c2cc(NC(=O)c3ccc(C)c(Nc4nccc(-c5cnccn5)n4)c3)cc(C(F)(F)F)c2)cn1,inactive,inactive,inactive,inactive,inactive,inactive,,,,,
OC[C@@]1(O)CO[C@@H](OC[C@H]2O[C@@H](OCc3ccccc3)[C@H](O)[C@@H](O)[C@@H]2O)[C@@H]1O,inactive,inactive,inactive,inactive,inactive,inactive,,,,,
COc1cc(CO)cc(OC)c1O[C@@H]1O[C@H](CO)[C@@H](O)[C@H](O)[C@H]1O,inactive,inactive,inactive,inactive,inactive,inactive,,,,,

SMILES,Potency [1],Potency [2],Potency [3],Potency [4],Potency [5],Potency [6],"activity change, negative = inhibition [3]","activity, negative = inhibition [5]",redox activity (% of DA3003) [6],"activity change, negative = thiol reactive [4]",outcome [3]
COC(=O)C1=CO[C@@H](O[C@@H]2O[C@H](CO[C@@H]3O[C@H](CO)[C@@H](O)[C@H](O)[C@H]3O)[C@@H](O)[C@H](O)[C@H]2O)[C@@H]2C(CO)=CC[C@H]12,inactive,inactive,inactive,inactive,inactive,inactive,,,,,
O=C(O)[C@H](Cc1ccccc1)Oc1ccc(-c2ccccc2)cc1,inactive,inactive,inactive,inactive,,inactive,,,,,
C=C1CC2C3(C)C(O)CC(=O)C(C)(C)C3C(O)C(OC(C)=O)C2(C)C2C(=O)OC(C)(C(=O)OC)C(=O)C12C (stereo not given),inactive,inactive,inactive,inactive,,inactive,,,,,
O=C1C[C@@]2(C(=O)N1)C(=O)N(Cc1ccc(Br)cc1F)C(=O)c1cccn12,inactive,inactive,inactive,inactive,,inactive,,,,,
CC1CC(O)/C=C/C(O)/C=C\C(=O)O1 (stereo not given),inactive,inactive,inactive,inactive,,inactive,,,,,
C/C=C1/[C@H](O[C@@H]2O[C@H](CO)[C@@H](O)[C@H](O)[C@H]2O)OC=C(C(=O)OC)[C@H]1CC(=O)OCCc1ccc(O)c(O)c1,inactive,inactive,inactive,2.07 µM (active),inactive,inactive,,,,,
C=C1CC[C@H]2[C@@](C)(CCC(O)[C@@]2(C)CO)[C@@H]1/C=C/C(=C\C(=O)O)C(=O)O (stereo not given in full),inactive,inactive,inactive,5.21 µM (active),,inactive,,,,,
CC1(C)CC[C@]2(C(=O)O[C@@H]3O[C@H](CO)[C@@H](O)[C@H](O)[C@H]3O)CC[C@]3(C)C(=CCC4[C@@]5(C)CC[C@H](O[C@@H]6O[C@H](C(=O)O)[C@@H](O[C@@H]7O[C@H](CO)[C@@H](O)[C@H](O)[C@H]7O)[C@H](O)[C@H]6O)C(C)(C)C5CC[C@]43C)C2C1 (stereo not given in full),inactive,inactive,,,,,,,3.95% [at 11.5 µM],348% [at 11.5 µM],inactive [at 11.6 µM]
COc1cc(C2Oc3c(OC)cc(/C=C/C(=O)OC4CC(O)(C(=O)O)CC(O)C4O)cc3C2CO)ccc1O (stereo not given),inactive,inactive,inactive,inactive,,inactive,,,,,
C=C1[C@@H]2CC[C@@]3(C)[C@H](c4ccoc4)OC(=O)C[C@]13O[C@H]1CC(=O)C(C)(C)[C@H](C(O)C(=O)OC)[C@]12C (stereo not given in full),inactive,inactive,inactive,inactive,,inactive,,,,,
CC1=CCC[C@@H]2[C@](CCc3ccoc3)(C(=O)O)[C@H](C)CC[C@@]12C,inactive,inactive,inactive,inactive,,inactive,,,,,
C/C=C(\C)C1C(C)=CC2CCC(OS(=O)(=O)O)C(C)C2C1/C=C/C=C/C(=O)O (stereo not given),inactive,inactive,inactive,,inactive,,,,,,
CNc1nc(Cc2ccccc2)nc2c1CCNC[C@@H]2C,inactive,inactive,inactive,inactive,,inactive,,,,,
COc1cc([C@H]2OC[C@](O)(Cc3ccc(O[C@@H]4O[C@H](CO)[C@@H](O)[C@H](O)[C@H]4O)c(OC)c3)[C@@H]2CO)ccc1O,inactive,inactive,inactive,inactive,,inactive,,,,,
C[C@]12CC[C@@H]3c4ccc(O)cc4CC[C@H]3[C@@H]1C[C@@H](O[C@@H]1O[C@H](C(=O)O)[C@@H](O)[C@H](O)[C@H]1O)[C@@H]2O,inactive,inactive,inactive,inactive,,inactive,,,,,
C[C@@H]1O[C@@H](O[C@H]2[C@H](O[C@H]3[C@H](O[C@H]4CC[C@@]5(C)C(CC[C@]6(C)C5CC=C5[C@@H]7CC(C)(C)C[C@@H](O)[C@]7(C)CC[C@]56C)[C@@]4(C)CO)O[C@H](C(=O)O)[C@@H](O)[C@@H]3O)O[C@H](C(=O)O)[C@H](O)[C@@H]2O)[C@H](O)[C@H](O)[C@H]1O (stereo not given in full),inactive,inactive,,,,,0.9% [at 11.6 µM],0% [at 11.6 µM],-2.66% [at 11.5 µM],68.8% [at 11.5 µM],
C=CC(C)(O)CC/C=C(\C)COC1O[C@H](CO)[C@@H](O)[C@H](O)[C@H]1O (stereo not given in full),inactive,inactive,inactive,2.93 µM (active),,inactive,,,,,
C=C1CCC2[C@](C)(CO)CCC[C@@]2(C)[C@@H]1CCC1=CCOC1=O (stereo not given in full),inactive,inactive,inactive,inactive,inactive,inactive,,,,,
C=C1C(OC(C)=O)C(=O)C2C(C)(C)C(O)CCC2(C)C1CC(OC(C)=O)/C(C)=C/COC(C)=O (stereo not given),inactive,inactive,inactive,inactive,inactive,inactive,,,,,
C=C1CC23CC(=O)C4C(CO)(CO)CCCC4(C)C2CCC1C3 (stereo not given),inactive,inactive,inactive,inactive,,inactive,,,,,
C/C=C(\C)C(=O)OC[C@H]1O[C@@H](O[C@H]2[C@@H](O[C@H]3O[C@H](COC(=O)/C(C)=C/C)[C@@H](O)[C@H](O)[C@H]3O[C@@H]3O[C@H](CO)[C@@H](O)[C@H](OC(=O)/C(C)=C/C)[C@H]3O)O[C@H](COC(=O)/C(C)=C/C)[C@@H](O)[C@@H]2O)[C@H](O)[C@@H](O)[C@@H]1O,inactive,inactive,,,,,2.77% [at 11.6 µM],-1.03% [at 11.6 µM],,,
